The list is not random: actives were taken first. Their share in the collection is about 2.7%.
TGFb inhibitor – inhibitors of TGF-b signaling. HepG2 CAGA-GFP TGF-b/SMAD3 reporter, GFP fluorescence, 18 h; TGF-beta stimulated, 500 pg/mL final. Potency, µM (doses to about 46.1 µM), inactives show at the highest dose activity, negative = inhibition, actives largely listed as inhibitors. hit rate 1.2% among 410,000. AID 588855; further: on the % scale 0 is the no-effect control and ±100 the full control effect; nearly all actives have a fitted effect of over 65% in size
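HEPG2 CAGA-GFP reporter cells (1000/well, DMEM with 1% FBS) received compounds, then recombinant TGF-beta at 500 pg/mL final for 18 hours at 37 degrees C. Per-cell GFP summed per well was normalised to unstimulated and stimulated DMSO controls before curve fitting.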
S2 tox – viability counter-screen for ATXN expression inhibitors | hit rate 0.49% among 400,000 | AID 651635 | S2 cells (HEK-293 line with an ATXN2-luciferase reporter) viability, CellTiter-Fluor protease fluorescence, 24 h | Potency, µM (doses to about 56.7 µM), most hits filed as cytotoxic; further: nearly all actives have a fitted effect of over 40% in size
ALOX12 inh – blocks human arachidonate 12S-lipoxygenase; hit rate 1.1% among 580,000; Potency, µM (top dose mostly 108 µM), inactives show top-dose activity change, negative = inhibition, most hits filed as inhibitors; purified 12hLO, xylenol orange hydroperoxide absorbance; further: on the % scale 0 is the no-effect control and ±100 the full control effect
Target sequence (P18054 whole entry, looked up): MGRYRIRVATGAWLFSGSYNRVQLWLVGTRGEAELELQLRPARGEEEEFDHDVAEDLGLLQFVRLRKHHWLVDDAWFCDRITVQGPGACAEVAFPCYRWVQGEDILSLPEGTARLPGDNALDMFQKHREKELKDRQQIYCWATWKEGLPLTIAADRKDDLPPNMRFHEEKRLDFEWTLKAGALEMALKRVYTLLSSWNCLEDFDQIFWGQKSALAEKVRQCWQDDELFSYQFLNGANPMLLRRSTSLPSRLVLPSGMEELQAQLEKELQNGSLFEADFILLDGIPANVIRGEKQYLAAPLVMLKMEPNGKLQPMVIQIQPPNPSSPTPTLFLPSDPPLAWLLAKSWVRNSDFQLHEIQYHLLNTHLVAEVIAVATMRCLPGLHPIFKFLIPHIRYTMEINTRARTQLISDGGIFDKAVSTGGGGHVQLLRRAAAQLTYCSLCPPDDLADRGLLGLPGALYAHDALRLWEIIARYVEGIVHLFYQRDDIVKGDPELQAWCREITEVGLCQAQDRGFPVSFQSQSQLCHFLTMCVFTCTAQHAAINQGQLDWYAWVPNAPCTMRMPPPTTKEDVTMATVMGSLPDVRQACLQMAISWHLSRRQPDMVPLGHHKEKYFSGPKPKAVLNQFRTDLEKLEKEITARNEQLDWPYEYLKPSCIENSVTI
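Purified human 12hLO (150 nM final) in 25 mM Hepes, 0.01% Triton X-100, pH 7.0 was preincubated 15 min at room temperature with compound. Then 40 uM arachidonic acid was added, 30 min. Hydroperoxide was read by Fe-XO absorbance ratio 573/405 nm.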
ATXN2 expr inh – inhibitors of ATXN2 expression; HEK-293 ATXN2-luciferase reporter, luminescence, 24 h; Potency, µM (doses to about 57 µM), without a hit: top-dose activity change, negative = inhibition, usual class: inhibitors; hit rate 0.72% among 360,000; further: on the % scale 0 is the no-effect control and ±100 the full control effect; nearly all actives have a fitted effect of over 55% in size
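ATXN2-luciferase reporter cells (luciferase flanked by upstream and downstream ATXN2 gene portions) were treated 24 h at 37 °C with compounds at up to 57 uM. SteadyGlo luminescence gave expression; GF-AFC fluorescence gave viability.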
HepG2 viability – kills HepG2 cells in TGF-b inhibitor counter-screen | HepG2 CAGA-GFP viability, ATP luminescence, 18 h | Potency, µM (series often up to 46.1 µM), inactives show at the top dose activity change, negative = cytotoxicity, most hits filed as cytotoxic | AID 588856 | hit rate 0.76% among 410,000
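HepG2 CAGA-GFP cells (1000/well, DMEM with 1% FBS) received compound, then TGF-beta at 500 pg/mL final, and were incubated 18 hours at 37 degrees C. Viability was read by CellTiter-Glo luminescence. Media-only wells were set as complete cell-killing and DMSO as no toxicity.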
Numbers without * were called inactive; ! = not active in a repeat; [ ] = dose if it differs, or a comment. The call rests on the fitted dose curve; in most records, active means well fitted curve in the direction sought with a large enough effect; inconclusive means small, poorly fitted or top-dose-only effect, or another doubt; inactive means no such curve, though single readings can be large; an effect the other way counts as inactive or inconclusive. Potency means the concentration at half of the fitted maximal effect.

How did CCC1CCCCN1CCCNC(=O)c1ccc2c(c1)N(Cc1cccc(Cl)c1)C(=O)c1ccccc1S2(=O)=O (stereo not given) do in these assays?
TGFb inhibitor: 10µM*; ALOX12 inh: inconclusive; HepG2 viability: -100.3%

Results for COc1ccc(CSc2ccc(-c3nc4ccccn4c3NCc3ccccc3)cc2OC)cc1 ?
TGFb inhibitor: inconclusive; S2 tox: inactive; ALOX12 inh: -12.9%; ATXN2 expr inh: -26.7%; HepG2 viability: -21.2%

What do the screens show for `Cc1cc(C)c(NS(=O)(=O)c2cc(-c3cnc(C4CC4)o3)ccc2C)c(C)c1`?
TGFb inhibitor: 6.8%; S2 tox: inactive; ALOX12 inh: -3.2%; ATXN2 expr inh: 9.0%; HepG2 viability: -23.2%

What do the screens show for `COc1ccc(-c2onc(C)c2-c2cnn(-c3ccccc3)c2)c(O)c1C`?
TGFb inhibitor: 7.9%; S2 tox: inactive; ALOX12 inh: 20.4%; ATXN2 expr inh: -3.4%; HepG2 viability: -15.1%

How did CCSc1oc(-c2ccco2)nc1S(=O)(=O)c1ccc(F)cc1 do in these assays?
TGFb inhibitor: -5.4%; S2 tox: inactive; ALOX12 inh: 28.2µM*!; ATXN2 expr inh: 1.0%; HepG2 viability: 0.9%

Results for CCOc1ccc(Nc2nc(N)c3ccccc3n2)cc1 ?
TGFb inhibitor: -13.3%; S2 tox: inactive; ALOX12 inh: 0.0%; ATXN2 expr inh: inconclusive; HepG2 viability: 15.8µM*

Results for CC1=C[C@@H](CNCc2ccccc2O)[C@H](C(C)C)C[C@H]1Cc1nc2c(C)cccc2[nH]1 ?
ALOX12 inh: 63.1µM*

What do the screens show for `COc1ccc(CN([C@H](CO)CC(C)C)S(=O)(=O)N(Cc2ccccc2)[C@H](CO)CC(C)C)cc1`?
TGFb inhibitor: inconclusive; ALOX12 inh: 1.1%; ATXN2 expr inh: inconclusive; HepG2 viability: 11.2µM*!

What do the screens show for `O=C(OCc1cc(-c2ccccc2)on1)c1cccc(C(F)(F)F)c1`?
ALOX12 inh: -5.6%

How did Nc1c(N2CCCC2)cc(Cl)c2nonc12 do in these assays?
TGFb inhibitor: 10µM*; S2 tox: inactive; ATXN2 expr inh: -19.7%; HepG2 viability: -96.5%

Results for C[C@@H]1CN([C@H](C)CO)S(=O)(=O)c2ccc(C#CC3CCCC3)cc2O[C@H]1CN(C)C(=O)Cc1ccccc1 ?
TGFb inhibitor: inconclusive; S2 tox: 22.4µM*; ALOX12 inh: inconclusive; ATXN2 expr inh: inconclusive; HepG2 viability: 15.8µM*

What do the screens show for `Clc1ccc(N/N=C/c2ccccc2)cc1Cl`?
ALOX12 inh: 2.24µM*

What do the screens show for `CN(C)c1ccc(-c2cncnc2-n2ccnc2)cc1`?
ALOX12 inh: 39.8µM*

What do the screens show for `COc1ccc(NS(=O)(=O)c2ccc(-c3cnc(C4CC4)o3)cc2)cc1OC`?
TGFb inhibitor: -30.7%; S2 tox: inactive; ALOX12 inh: 17.3%; HepG2 viability: -21.6%

What do the screens show for `O=C(/C=C/c1cccnc1)c1ccc(NC(=O)c2cccc(Br)c2)cc1`?
TGFb inhibitor: 7.0%; S2 tox: inactive; ALOX12 inh: 0.0%; ATXN2 expr inh: -23.8%; HepG2 viability: -13.0%

How did CC(C)c1cc(C(=O)NNC(=S)NCc2ccco2)c(O)c(C(C)C)c1 do in these assays?
TGFb inhibitor: inconclusive; S2 tox: inconclusive; ALOX12 inh: 35.5µM*; ATXN2 expr inh: inconclusive; HepG2 viability: -91.5%

How did c1ccc(CN2CCC(Nc3nc(-c4cccnc4)nc4ccccc34)CC2)cc1 do in these assays?
TGFb inhibitor: 15.8µM*; S2 tox: inactive; ALOX12 inh: inconclusive; ATXN2 expr inh: inconclusive; HepG2 viability: -61.9%

Results for CN1CCN(C2=C(Cl)C(=O)N(C3CCCCC3)C2=O)CC1 ?
TGFb inhibitor: 12.6µM*; S2 tox: inactive; ALOX12 inh: -13.2%; ATXN2 expr inh: -22.4%; HepG2 viability: -78.9%

How did Cc1cc([N+](=O)[O-])ccc1NCc1ccccc1 do in these assays?
TGFb inhibitor: -30.9%; S2 tox: inactive; ATXN2 expr inh: 4.6%; HepG2 viability: -14.9%

Results for O=c1[nH]c(NNC(=S)NCc2ccccc2)nc2c1C1(CCCCC1)Cc1ccccc1-2 ?
TGFb inhibitor: inconclusive; S2 tox: inconclusive; ALOX12 inh: 35.5µM*; HepG2 viability: -70.7%

Results for Cc1cc(C)cc(NC(=S)Nc2ccccn2)c1 ?
TGFb inhibitor: inconclusive; S2 tox: inactive; ALOX12 inh: 6.31µM*; ATXN2 expr inh: 32.0%; HepG2 viability: -44.4%

What do the screens show for `O=C(Nc1ccc(O)c(-c2nc3ccccc3o2)c1)c1ccc2c(c1)OCCO2`?
ALOX12 inh: 13.8%

What do the screens show for `O=C(Cn1c(SCC(=O)Nc2ccc(F)cc2)nc2ccccc21)NCc1ccc(Cl)cc1`?
TGFb inhibitor: 12.6µM*; S2 tox: inconclusive; ALOX12 inh: -23.9%; ATXN2 expr inh: -27.3%; HepG2 viability: -98.2%

What do the screens show for `CC(=O)N1c2ccc(S(=O)(=O)N(C)CC(=O)NCCc3ccc(Cl)cc3)cc2CC1C` (stereo not given)?
ALOX12 inh: 4.6%

Results for O=C(NCc1ccnc(OCC(F)(F)F)c1)c1cccs1 ?
ALOX12 inh: 21.4%

What do the screens show for `CCOC(=O)NNc1ccccc1`?
TGFb inhibitor: 2.5%; S2 tox: inactive; ALOX12 inh: inconclusive; ATXN2 expr inh: -36.5%; HepG2 viability: 1.3%

What do the screens show for `CCOC(=O)c1c(C)oc2cc(Cl)c(O)c(CN(C)C)c12`?
TGFb inhibitor: 4.5%; S2 tox: inactive; ALOX12 inh: -3.0%; ATXN2 expr inh: 59.6%; HepG2 viability: 20.5%

How did COc1c(CNCC(O)COc2c(C)cccc2C)c(C)nn1C (stereo not given) do in these assays?
ALOX12 inh: -35.4%

What do the screens show for `N#Cc1ccc(CCC(=O)OCc2ccc(C#N)cc2)cc1`?
ALOX12 inh: -4.3%

How did C=CCOc1ccc(/C=C(\C#N)C(=O)Nc2ccccn2)cc1OC do in these assays?
TGFb inhibitor: -7.5%; S2 tox: inactive; ALOX12 inh: 10µM*; ATXN2 expr inh: 6.1%; HepG2 viability: -4.4%

What do the screens show for `O=C(COc1ccccc1[N+](=O)[O-])OCC(=O)c1ccc(Br)s1`?
TGFb inhibitor: 2.2%; S2 tox: inactive; ALOX12 inh: 44.7µM*; ATXN2 expr inh: 2.0%; HepG2 viability: 14.3%
